Measurements from PubChem BioAssay AID1159580 (chemical genetic matrix, 2015).
“And” between values parts separate entries of the source, which are not always exact repeats. Equal entries are not always repeated. In all, about 5,500 compounds went through this assay and about 2,000 (36%) were called active. About 18% were inconclusive and are not listed. Cut-off read from the data, not from the text of the source: active = normalized growth mostly below about 0.91 (no sharp cut-off); inconclusive = no clear call, values can overlap the other calls; inactive = mostly above about 0.92. The list shows a part of the results.

Experiment: chemical genetic growth profiling, strain panel (AID 1159580);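 note: tested at 20 µM; growth read once vehicle control cultures reached saturation at 30 °C; 1 = growth at the plate median or of vehicle wells; lower values mean less growth of the strain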
Settings: S. cerevisiae deletion strains, growth OD

Measured: normalized growth

Cc1oncc1C(=O)Nc1ccc(C(F)(F)F)cc1
active: locus YBR009C, strain hhf1, active compounds read low 0.901 | locus YBR231C, strain swc5, active compounds read low 0.88 | locus YDR159W, strain sac3, active compounds read low 0.754 | locus YDR297W, strain sur2, active compounds read low 0.91 | locus YER155C, strain BEM2 (second series), active compounds read low 0.733 | locus YGL240W, strain doc1, active compounds read low 0.785 | locus YJL129C, strain trk1, active compounds read low 0.869 | locus YLR027C, strain aat2, active compounds read low 0.919 | locus YMR205C, strain PFK2, active compounds read low 0.794 | locus YNL071W, strain lat1, active compounds read low 0.858
inactive: locus YAL013W, strain DEP1, active compounds read low 1.03 and 0.94 | locus YAL021C, strain ccr4, active compounds read low 1.05 | locus YAL026C, strain drs2, active compounds read low 0.97 | locus YAL030W, strain snc1, active compounds read low 0.979 | locus YAL040C, strain CLN3, active compounds read low 0.918 | locus YBL061C, strain skt5, active compounds read low 1.01 | locus YBR021W, strain FUR4, active compounds read low 1.02 | locus YBR023C, strain chs3, active compounds read low 0.979 | locus YBR171W, strain sec66, active compounds read low 1.02 | locus YBR229C, strain ROT2, active compounds read low 1.01 | locus YBR279W, strain paf1, active compounds read low 1 | locus YCL011C, strain gbp2, active compounds read low 0.919 | locus YCL016C, strain dcc1, active compounds read low 0.981 | locus YCL029C, strain bik1, active compounds read low 0.996 | locus YCL061C, strain MRC1 (second series), active compounds read low 0.983 | locus YCL061C, strain MRC1, active compounds read low 0.95 | locus YCL069W, strain vba3, active compounds read low 0.982 | locus YCR088W, strain abp1, active compounds read low 0.978 | locus YDL005C, strain med2, active compounds read low 1.02 | locus YDL035C, strain GPR1, active compounds read low 1.04 | locus YDL040C, strain nat1, active compounds read low 0.99 | locus YDL074C, strain BRE1, active compounds read low 1.01 | locus YDL101C, strain DUN1, active compounds read low 1.02 | locus YDL134C, strain PPH21, active compounds read low 1.04 | locus YDL185W, strain tfp1, active compounds read low 0.993 | locus YDL192W, strain arf1, active compounds read low 0.989 | locus YDR001C, strain nth1, active compounds read low 0.986 | locus YDR069C, strain doa4, active compounds read low 0.977 | locus YDR101C, strain arx1, active compounds read low 0.991 | locus YDR137W, strain rgp1, active compounds read low 1.03 | locus YDR150W, strain NUM1, active compounds read low 1.01 | locus YDR162C, strain NBP2, active compounds read low 1.03 | locus YDR195W, strain ref2 1.07 | locus YDR318W, strain mcm21, active compounds read low 0.993 | locus YDR334W, strain swr1, active compounds read low 0.991 | locus YDR335W, strain msn5, active compounds read low 0.994 | locus YDR363W, strain ESC2, active compounds read low 0.966 | locus YDR388W, active compounds read low 1 | locus YDR392W, strain spt3, active compounds read low 0.761 | locus YDR502C, strain sam2, active compounds read low 0.996 | locus YEL003W, strain gim4, active compounds read low 0.971 | locus YEL037C, strain rad23, active compounds read low 1.01 | locus YEL061C, strain CIN8 (second series), active compounds read low 0.998 | locus YEL061C, strain CIN8, active compounds read low 1.01 | locus YER002W, strain NOP16, active compounds read low 1.01 | locus YER015W, strain faa2, active compounds read low 0.998 | locus YER016W, strain bim1, active compounds read low 1.02 | locus YER110C, active compounds read low 0.99 | locus YER111C, strain swi4, active compounds read low 1.02 | locus YER155C, strain BEM2, active compounds read low 1.03 | locus YER167W, strain BCK2, active compounds read low 1.02 | locus YFR010W, strain ubp6, active compounds read low 1.01 | locus YGL078C, strain dbp3, active compounds read low 0.991 | locus YGL086W, strain mad1, active compounds read low 0.989 | locus YGL167C, strain pmr1, active compounds read low 1.01 | locus YGL173C, strain kem1, active compounds read low 0.976 | locus YGL227W, strain vid30, active compounds read low 0.97 | locus YGL248W, strain PDE1, active compounds read low 1.02 | locus YGL253W, strain hxk2, active compounds read low 0.997 | locus YGR078C, strain PAC10, active compounds read low 1.02 | locus YGR135W, strain pre9, active compounds read low 1 | locus YGR252W, strain gcn5, active compounds read low 0.988 | locus YHR013C, strain ard1, active compounds read low 1.13 | locus YHR027C, strain rpn1, active compounds read low 0.992 | locus YHR030C, strain SLT2, active compounds read low 1.02 | locus YHR079C, strain IRE1 (second series), active compounds read low 0.98 | locus YHR094C, strain hxt1, active compounds read low 0.99 | locus YHR129C, strain ARP1, active compounds read low 1.01 | locus YHR142W, strain chs7, active compounds read low 0.928 | locus YHR200W, strain rpn10, active compounds read low 0.991 | locus YIL066C, strain RNR3, active compounds read low 1.04 | locus YIL073C, strain SPO22, active compounds read low 1 | locus YIL125W, strain kgd1, active compounds read low 0.99 | locus YIR030C, strain dcg1, active compounds read low 0.985 | locus YJL092W, strain hpr5, active compounds read low 0.983 | locus YJL095W, strain BCK1 (second series), active compounds read low 0.947 | locus YJL095W, strain BCK1, active compounds read low 0.999 | locus YJL115W, strain asf1, active compounds read low 1.01 | locus YJL134W, strain LCB3, active compounds read low 1.02 | locus YJL154C, strain vps35, active compounds read low 0.994 | locus YJL164C, strain tpk1, active compounds read low 0.952 | locus YJL166W, strain qcr8, active compounds read low 0.932 | locus YJL168C, strain set2, active compounds read low 0.993 | locus YJL187C, strain SWE1 (second series), active compounds read low 1.01 | locus YJR043C, strain POL32, active compounds read low 1.05 | locus YKL009W, strain mrt4, active compounds read low 0.997 | locus YKL068W, active compounds read low 0.998 | locus YKL085W, strain MDH1 (second series), active compounds read low 0.999 | locus YKL085W, strain MDH1, active compounds read low 0.999 | locus YKL160W, strain elf1, active compounds read low 0.96 | locus YKR001C, strain vps1, active compounds read low 0.997 | locus YKR026C, strain gcn3, active compounds read low 0.98 | locus YKR091W, strain srl3, active compounds read low 0.995 | locus YLL001W, strain dnm1, active compounds read low 0.954 | locus YLL026W, active compounds read low 0.966 | locus YLL041C, strain sdh2, active compounds read low 0.958 | locus YLR039C, strain RIC1, active compounds read low 0.984 | locus YLR058C, strain SHM2, active compounds read low 1.02 | locus YLR102C, strain apc9, active compounds read low 0.983 | locus YLR221C, strain rsa3, active compounds read low 0.962 | locus YLR258W, strain gsy2, active compounds read low 0.947 | locus YLR262C, strain YPT6 (second series), active compounds read low 1.03 | locus YLR262C, strain YPT6, active compounds read low 1.01 | locus YLR268W, strain sec22, active compounds read low 0.992 | locus YLR320W, strain mms22, active compounds read low 0.889 | locus YLR330W, strain CHS5, active compounds read low 1.02 | locus YLR342W, strain FKS1 (second series), active compounds read low 1.04 | locus YLR342W, strain FKS1, active compounds read low 0.952 | locus YLR357W, strain rsc2, active compounds read low 0.947 | locus YLR370C, strain arc18, active compounds read low 1.01 | locus YLR371W, strain rom2, active compounds read low 0.982 | locus YLR384C, strain iki3, active compounds read low 1 | locus YLR418C, strain cdc73, active compounds read low 0.981 | locus YML016C, strain PPZ1, active compounds read low 1.03 | locus YML032C, strain rad52, active compounds read low 0.989 | locus YML120C, strain ndi1, active compounds read low 0.979 | locus YML124C, strain tub3, active compounds read low 0.988 | locus YMR058W, strain fet3, active compounds read low 0.937 | locus YMR078C, strain ctf18, active compounds read low 1 | locus YMR125W, strain sto1, active compounds read low 0.984 | locus YMR129W, active compounds read low 0.978 | locus YMR223W, strain ubp8, active compounds read low 0.998 | locus YMR231W, strain pep5, active compounds read low 1.01 | locus YMR263W, strain SAP30, active compounds read low 1.02 | locus YMR307W, strain GAS1, active compounds read low 1.16 and 0.976 | locus YNL067W, strain RPL9B, active compounds read low 1 | locus YNL128W, strain TEP1, active compounds read low 1.02 and 0.958 | locus YNL175C, strain NOP13, active compounds read low 0.934 | locus YNL197C, strain WHI3, active compounds read low 0.946 | locus YNL209W, strain ssb2, active compounds read low 0.99 | locus YNL224C, strain SQS1, active compounds read low 0.94 | locus YNL233W, strain BNI4, active compounds read low 1 | locus YNL248C, strain rpa49, active compounds read low 0.99 | locus YNL250W, strain rad50, active compounds read low 0.98 | locus YNL271C, strain bni1, active compounds read low 0.993 | locus YNL298W, strain CLA4, active compounds read low 1.01 | locus YNL307C, strain MCK1, active compounds read low 0.991 | locus YNL322C, strain KRE1 (second series), active compounds read low 0.973 | locus YNR049C, strain mso1, active compounds read low 0.992 | locus YNR052C, strain pop2, active compounds read low 0.979 | locus YOL006C, strain TOP1, active compounds read low 0.986 | locus YOL012C, strain htz1 1.17 | locus YOL147C, strain pex11, active compounds read low 0.993 | locus YOR001W, strain rrp6, active compounds read low 0.997 | locus YOR061W, strain CKA2, active compounds read low 1.03 | locus YOR069W, strain VPS5, active compounds read low 1.02 | locus YOR070C, strain gyp1, active compounds read low 0.988 | locus YOR080W, strain dia2, active compounds read low 1.01 | locus YOR083W, strain WHI5 (second series), active compounds read low 0.891 | locus YOR083W, strain WHI5, active compounds read low 0.952 | locus YOR106W, strain vam3, active compounds read low 0.955 | locus YOR136W, strain idh2, active compounds read low 0.982 | locus YOR144C, strain elg1, active compounds read low 0.988 | locus YOR184W, strain ser1, active compounds read low 1 | locus YOR265W, strain rbl2, active compounds read low 0.979 | locus YOR270C, strain vph1, active compounds read low 0.964 | locus YOR290C, strain snf2, active compounds read low 0.957 | locus YOR316C, strain cot1, active compounds read low 1 | locus YPL051W, strain arl3, active compounds read low 0.987 | locus YPL055C, strain LGE1, active compounds read low 1.02 | locus YPL078C, strain atp4, active compounds read low 0.935 | locus YPL106C, strain sse1, active compounds read low 0.972 | locus YPL240C, strain hsp82, active compounds read low 0.992 | locus YPL241C, strain CIN2, active compounds read low 1.01 and 0.971 | locus YPR119W, strain clb2, active compounds read low 0.989 | locus YPR141C, strain kar3, active compounds read low 0.991 | locus YPR163C, strain tif3, active compounds read low 0.991 | locus YPR167C, strain met16, active compounds read low 0.995 | strain wtn01, active compounds read low 0.992
